Results reported in PubChem BioAssay (Tox21).
Unmarked numbers belong to inactive results. Inconclusive results are not listed. Where a call stands in place of a potency, no number is given. Calls of active or inactive are those of the source. Unless noted, the call rests on the fitted dose curve.

Tests used:
[1] = Nuclear factor erythroid 2-related factor 2/antioxidant responsive element (Nrf2/ARE) small molecule agonists: qHTS cell viability counter screen in human keratinocytes (AID 1919968; active means well fitted curve in the direction sought with a large enough effect in the repeat runs; an effect the other way counts as inactive or inconclusive; further: nearly all actives have a fitted effect of over 55% in size; further: potency means the concentration at half of the fitted maximal effect)
In short: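 KeratinoSens HaCaT cells, 1,500/well, preincubated 5 h, then exposed to compounds in DMSO for 23 h at 37 C/5% CO2. Viability read as CellTiter-Fluor fluorescence after 1 h, in the same wells as the ARE-luciferase read.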

[2] = Nuclear factor erythroid 2-related factor 2/antioxidant responsive element (Nrf2/ARE) small molecule agonists: luciferase reporter gene qHTS assay in human keratinocytes (AID 1919969); further: nearly all actives have a fitted effect of over 35% in size; further: potency means the concentration at half of the fitted maximal effect
[3] = biological target: Gonadotropin-releasing hormone receptor (Homo sapiens) (UniProt P30968); assay: Human gonadotropin-releasing hormone receptor (GnRHR) small molecule agonists, calcium flux assay in GnRHR-HEK293 cells (AID 1920063); further: nearly all actives have a fitted effect of over 35% in size
Chain of Gonadotropin-releasing hormone receptor (Homo sapiens) (P30968 whole entry, looked up): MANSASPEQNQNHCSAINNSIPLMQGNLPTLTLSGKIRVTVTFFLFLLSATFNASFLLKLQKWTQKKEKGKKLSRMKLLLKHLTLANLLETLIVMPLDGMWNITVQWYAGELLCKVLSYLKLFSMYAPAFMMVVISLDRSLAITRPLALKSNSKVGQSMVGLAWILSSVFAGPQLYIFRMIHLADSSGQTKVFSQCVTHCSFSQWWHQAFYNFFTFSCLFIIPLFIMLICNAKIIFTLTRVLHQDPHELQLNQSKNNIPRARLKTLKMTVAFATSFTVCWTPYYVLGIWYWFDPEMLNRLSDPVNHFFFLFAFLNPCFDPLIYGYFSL
In short: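 HEK293 cells stably expressing human GnRHR were dye-loaded for 1 h at 37 C. Compound was added in agonist mode and fluorescence (Ex/Em 480/540) recorded kinetically for 3 min. Fifteen concentrations, triplicates.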

[4] = biological target: KiSS-1 receptor (Homo sapiens) (UniProt Q969F8); assay: Human kisspeptin (KISS1R) small molecule agonists, calcium flux assay in KISS1R-HEK293 cells (AID 1920064; active means well fitted curve in the direction sought with a large enough effect in the repeat runs; an effect the other way counts as inactive or inconclusive)
Chain of KiSS-1 receptor (Homo sapiens) (Q969F8 whole entry, looked up): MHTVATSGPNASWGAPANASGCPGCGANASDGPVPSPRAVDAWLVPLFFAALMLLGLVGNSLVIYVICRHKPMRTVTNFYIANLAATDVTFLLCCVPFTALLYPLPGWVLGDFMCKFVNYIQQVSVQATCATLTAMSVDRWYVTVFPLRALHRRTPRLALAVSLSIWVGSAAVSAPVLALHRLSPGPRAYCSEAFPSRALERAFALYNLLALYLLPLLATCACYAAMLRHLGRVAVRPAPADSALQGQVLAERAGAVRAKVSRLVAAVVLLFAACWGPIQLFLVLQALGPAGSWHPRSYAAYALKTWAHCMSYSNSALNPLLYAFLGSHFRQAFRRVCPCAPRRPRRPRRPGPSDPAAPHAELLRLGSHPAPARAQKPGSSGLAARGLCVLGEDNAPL
In short: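 HEK293 cells stably expressing human KISS1R were loaded with calcium dye for 1 h at 37 C, then given compound; fluorescence (Ex/Em 480/540) was read kinetically for 3 min. Fifteen concentrations, triplicate.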

[5] = G protein-coupled receptor (GPCR) small molecule agonists, calcium flux assay: HEK293 wild type cell line counter screen (AID 1920065)
In short: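 Wild-type HEK293 cells plated 18 h, loaded with calcium dye 1 h at 37 C, then compounds added in agonist mode (ATP as positive control). Kinetic fluorescence Ex/Em 480/540 recorded 3 min at 1 sec intervals; 15 concentrations, triplicate.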

[6] = p53 small molecule agonists, cell-based qHTS assay with human liver microsomes (AID 1963577)
In short: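 p53RE-bla reporter cells were pre-incubated 5 h at 37 C, then treated with compounds plus human liver microsomes (0.5 mg/mL final) and NADPH (0.5 mg/mL final) for 16 h at 37 C. Beta-lactamase activity was read by LiveBLAzer fluorescence after 2 h at room temperature.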

[7] = p53 small molecule agonists, cell-based qHTS assay with rat liver microsomes (AID 1963578)
In short: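 p53RE-bla cells were exposed to compounds together with rat liver microsomes (0.5 mg/mL final) and NADPH (0.5 mg/mL final) for 16 h at 37 C, then read by LiveBLAzer beta-lactamase fluorescence after 2 h at room temperature.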

[8] = p53 small molecule agonists, cell-based qHTS assay with human liver microsomes: qHTS cell viability counter screen (AID 1963579); further: nearly all actives have a fitted effect of over 45% in size; further: potency means the concentration at half of the fitted maximal effect
In short: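 p53RE-bla cells (4,000/well) were pre-incubated 5 h at 37 C, then given compounds in DMSO plus human liver microsomes (0.5 mg/mL final) and NADPH (0.5 mg/mL final) for 16 h at 37 C. Viability was read by CellTiter-Glo luminescence.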

[9] = p53 small molecule agonists, cell-based qHTS assay: qHTS cell viability counter screen (AID 1963581); further: nearly all actives have a fitted effect of over 45% in size; further: potency means the concentration at half of the fitted maximal effect
In short: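 p53RE-bla HCT-116 cells, compounds added 5 h after plating and incubated 16 h at 37 C. Cytotoxicity measured in the same wells as intracellular ATP by CellTiter-Glo luminescence after 30 min at room temperature.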

[10] = biological target: 5-hydroxytryptamine receptor 2A (Homo sapiens) (UniProt P28223); assay: 5-hydroxytryptamine receptor 2A (HTR2A) small molecule antagonists, cell-based qHTS assay (AID 1963586); further: nearly all actives have a fitted effect of over 45% in size
Chain of 5-hydroxytryptamine receptor 2A (Homo sapiens) (P28223 whole entry, looked up): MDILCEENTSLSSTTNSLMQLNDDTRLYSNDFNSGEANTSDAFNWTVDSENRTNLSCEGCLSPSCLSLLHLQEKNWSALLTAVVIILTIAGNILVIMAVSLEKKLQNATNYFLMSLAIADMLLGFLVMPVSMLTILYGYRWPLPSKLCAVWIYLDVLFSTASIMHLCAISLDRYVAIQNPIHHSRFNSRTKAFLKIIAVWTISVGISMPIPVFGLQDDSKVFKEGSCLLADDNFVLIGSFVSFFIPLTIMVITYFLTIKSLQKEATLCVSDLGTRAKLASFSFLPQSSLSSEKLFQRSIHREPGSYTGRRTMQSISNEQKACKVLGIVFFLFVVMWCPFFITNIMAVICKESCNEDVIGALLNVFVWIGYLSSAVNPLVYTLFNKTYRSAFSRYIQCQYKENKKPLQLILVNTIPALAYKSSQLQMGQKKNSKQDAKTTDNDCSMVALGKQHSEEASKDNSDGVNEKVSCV
In short: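 Antagonist-mode intracellular calcium assay: DOI (4 nM) added after 5 min compound pre-incubation at room temperature to dye-loaded HTR2A-CHO cells. Fluorescence followed for 3 min, sampled every second.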

[11] = biological target: 5-hydroxytryptamine receptor 2A (Homo sapiens) (UniProt P28223); assay: 5-hydroxytryptamine receptor 2A (HTR2A) small molecule agonists, cell-based qHTS assay (AID 1963587); further: nearly all actives have a fitted effect of over 30% in size
In short: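 CHO cells stably expressing human HTR2A, plated 18 h, loaded with calcium dye 1 h at 37 C. Agonist mode: compounds added and intracellular calcium fluorescence recorded kinetically for 2 min at 1 sec intervals.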

[12] = biological target: Muscarinic acetylcholine receptor M1 (Homo sapiens) (UniProt P11229); assay: Cholinergic receptor muscarinic 1 (CHRM1) small molecule antagonists, cell-based qHTS assay (AID 1963588); further: nearly all actives have a fitted effect of over 40% in size
Chain of Muscarinic acetylcholine receptor M1 (Homo sapiens) (P11229 whole entry, looked up): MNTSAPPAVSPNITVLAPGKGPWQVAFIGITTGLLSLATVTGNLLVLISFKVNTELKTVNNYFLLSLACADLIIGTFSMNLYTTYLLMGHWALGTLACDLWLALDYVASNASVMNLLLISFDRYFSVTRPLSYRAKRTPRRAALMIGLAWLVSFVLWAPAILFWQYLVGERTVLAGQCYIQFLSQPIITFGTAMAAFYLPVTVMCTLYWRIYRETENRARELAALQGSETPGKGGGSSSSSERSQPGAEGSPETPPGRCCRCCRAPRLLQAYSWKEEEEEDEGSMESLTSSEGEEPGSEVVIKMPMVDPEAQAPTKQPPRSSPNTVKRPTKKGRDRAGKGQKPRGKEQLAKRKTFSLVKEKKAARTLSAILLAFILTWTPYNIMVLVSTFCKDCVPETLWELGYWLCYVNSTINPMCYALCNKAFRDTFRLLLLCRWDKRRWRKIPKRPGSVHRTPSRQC
In short: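 CHRM1-CHO calcium-flux assay, antagonist mode. Cells were seeded 18 h, dye-loaded 1 h at 37 C and given compound for 5 min at RT, then acetylcholine was added at 50nM. FDSS fluorescence was read 3 min; 15 concentrations, three runs.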

[13] = biological target: Muscarinic acetylcholine receptor M1 (Homo sapiens) (UniProt P11229); assay: Cholinergic receptor muscarinic 1 (CHRM1) small molecule agonists, cell-based qHTS assay (AID 1963589); further: nearly all actives have a fitted effect of over 35% in size
In short: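 CHO cells stably expressing human CHRM1 were loaded with calcium dye for 1 h at 37 C, then compound was added in agonist mode. Intracellular calcium fluorescence was followed kinetically at 1 s intervals. Fifteen concentrations were tested in three independent runs.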

[14] = cAMP Responsive Elements (CRE) small molecule agonists, cell-based qHTS assay (AID 1963590)
In short: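 CRE-bla HEK 293T cells, 2,000/well in DMEM with 10% dialyzed FBS and 25 mM HEPES, pre-incubated 18 h at 37 C, then exposed to compound 3 h at 37 C. Beta-lactamase reporter read with LiveBLAzer B/G FRET substrate after 2 h at room temperature.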

[15] = cAMP Responsive Elements (CRE) small molecule antagonists, cell-based qHTS assay (AID 1963591; active means well fitted inhibition curve with a large enough effect in the signal ratio in the repeat runs, not every such curve was filed as active; the % refers to the signal ratio)
In short: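 CRE-bla HEK293T cells plated 18 h, then given compound plus NKH477 at 0.25 uM final for 3 h at 37C. Beta-lactamase reporter read with LiveBLAzer B/G FRET substrate after 2 h at room temperature.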

[16] = biological target: Beta-2 adrenergic receptor (Homo sapiens) (UniProt P07550); assay: Adrenergic beta2 receptor (ADRB2) small molecule antagonists, cell-based qHTS assay (AID 1963592); further: series mostly up to about 92 µM; nearly all actives have a fitted effect of over 50% in size
Chain of Beta-2 adrenergic receptor (Homo sapiens) (P07550 whole entry, looked up): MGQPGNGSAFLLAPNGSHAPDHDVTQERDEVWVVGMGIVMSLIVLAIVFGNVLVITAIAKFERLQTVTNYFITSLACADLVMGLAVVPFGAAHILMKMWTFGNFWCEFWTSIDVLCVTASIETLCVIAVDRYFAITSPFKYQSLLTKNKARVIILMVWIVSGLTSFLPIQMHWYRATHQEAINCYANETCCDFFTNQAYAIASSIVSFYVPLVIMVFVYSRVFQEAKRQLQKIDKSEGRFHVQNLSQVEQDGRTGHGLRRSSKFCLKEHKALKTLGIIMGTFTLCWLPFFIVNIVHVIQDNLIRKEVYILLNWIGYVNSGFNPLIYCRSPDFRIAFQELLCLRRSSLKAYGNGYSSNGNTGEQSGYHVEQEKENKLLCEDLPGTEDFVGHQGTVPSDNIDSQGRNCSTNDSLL
In short: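 Cells (CHO, stable ADRB2 overexpression) incubated 18-20hr at 37C; compounds added from DMSO; agonist mix (1nM isoproterenol, 100uM IBMX, 25uM Ro-20-1724) added; 0.5hr RT; d2-cAMP and anti-cAMP-cryptate added; 1hr RT; 665/615 nm read.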

[17] = biological target: D(2) dopamine receptor (Homo sapiens) (UniProt P14416); assay: Dopamine D2 receptor (DRD2) small molecule agonists, cell-based qHTS assay (AID 1963594); further: nearly all actives have a fitted effect of over 35% in size
Chain of D(2) dopamine receptor (Homo sapiens) (P14416 whole entry, looked up): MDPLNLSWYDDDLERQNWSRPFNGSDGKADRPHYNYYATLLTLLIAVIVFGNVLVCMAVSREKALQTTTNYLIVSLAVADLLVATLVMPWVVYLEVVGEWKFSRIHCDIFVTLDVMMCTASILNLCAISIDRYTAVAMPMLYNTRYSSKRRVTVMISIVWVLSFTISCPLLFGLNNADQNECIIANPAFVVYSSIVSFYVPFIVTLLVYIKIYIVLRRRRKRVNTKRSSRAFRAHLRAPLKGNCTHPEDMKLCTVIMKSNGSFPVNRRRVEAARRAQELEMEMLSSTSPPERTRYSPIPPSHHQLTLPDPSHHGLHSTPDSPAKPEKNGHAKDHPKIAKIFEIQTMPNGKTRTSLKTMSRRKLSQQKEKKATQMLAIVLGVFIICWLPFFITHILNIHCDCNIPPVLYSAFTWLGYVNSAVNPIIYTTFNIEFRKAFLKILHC
In short: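 HEK293 cells stably expressing human DRD2, pre-treated with PDE inhibitor Ro20-1724 (0.1 mM final) and compound 10 min at room temperature, then stimulated with NKH477 (200nM […]) for 30 min. cAMP read by HTRF (665/620 nm).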

[18] = biological target: D(2) dopamine receptor (Homo sapiens) (UniProt P14416); assay: Dopamine D2 receptor (DRD2) small molecule antagonists, cell-based qHTS assay (AID 1963595; active means well fitted inhibition curve with a large enough effect in the signal ratio in the repeat runs, with a control signal flat; the % refers to the signal ratio; further: potency means the concentration at half of the fitted maximal effect)
In short: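 Antagonism was scored as restored cAMP in HEK293-DRD2 cells. These cells were stimulated with 200 nM NKH477 and 12 nM quinpirole for 30 min at room temperature, in the presence of 0.1 mM Ro20-1724.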

[19] = p53 small molecule agonists, cell-based qHTS assay with rat liver microsomes: qHTS cell viability counter screen (AID 1963580); further: nearly all actives have a fitted effect of over 45% in size
In short: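 p53RE-bla HCT-116 cells were exposed 16 h at 37 C to compounds with rat liver microsomes (0.5 mg/mL) and NADPH (0.5 mg/mL). Viability was measured in the same wells as ATP content by CellTiter-Glo luminescence.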

[20] = p53 small molecule agonists, cell-based qHTS assay (AID 1963582; active means well fitted activation curve with a large enough effect in the signal ratio in the repeat runs, not every such curve was filed as active; the % refers to the signal ratio)
In short: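 p53RE-bla reporter cells, compounds added in DMSO after 5 h plating, incubated 16 h at 37 C. Beta-lactamase read via 2 h room-temperature LiveBLAzer B/G FRET substrate, fluorescence intensity.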

SMILES	Potency [1]	Potency [2]	Potency [3]	Potency [4]	Potency [5]	Potency [6]	Potency [7]	Potency [8]	Potency [9]	Potency [10]	Potency [11]	Potency [12]	Potency [13]	Potency [14]	Potency [15]	Potency [16]	Potency [17]	Potency [18]	Potency [19]	Potency [20]
O=c1[nH]oc2c1CCNC2	inactive	inactive	inactive	inactive	inactive	inactive	inactive	inactive	inactive	inactive	inactive	inactive	inactive	inactive	inactive	inactive	inactive	inactive		
C=CC(=O)OCC(COC(=O)C=C)(COC(=O)C=C)COC(=O)C=C	9.69 µM (active)	6.11 µM (active)	inactive	inactive	inactive	inactive	inactive	4.08 µM (active)	10.2 µM (active)	inactive	inactive	inactive	inactive			inactive	inactive	54.5 µM (active)		
CCC[CH2][Sn]([CH2]CCC)([O]C(C)=O)[O]C(C)=O	0.219 µM (active)	0.0978 µM (active)	inactive	inactive	inactive	inactive	inactive		inactive	inactive	inactive	inactive				inactive		inactive	inactive	inactive
COC(=O)N(C(=O)N1COC2(C(=O)OC)Cc3cc(Cl)ccc3C2=N1)c1ccc(OC(F)(F)F)cc1 (configuration not stated)	inactive	inactive	inactive	inactive	inactive	inactive	inactive	inactive	inactive		inactive	inactive	inactive	inactive	inactive	inactive	inactive	inactive		inactive
O=C(O)c1cc[c]([Hg][Cl])cc1	48.6 µM (active)	21.7 µM (active)	inactive	inactive	inactive	inactive	inactive		inactive	inactive	inactive	inactive	inactive			inactive	inactive		inactive	inactive
Cn1cc(C2=C(c3cn(C4CCN(Cc5ccccn5)CC4)c4ccccc34)C(=O)NC2=O)c2ccccc21	4.22 µM (active)	inactive	inactive	inactive	inactive	inactive	inactive	inactive		inactive		inactive	inactive			inactive	inactive	inactive	inactive	
C=C(Cl)Cl	inactive	inactive	inactive	inactive	inactive	inactive	inactive	inactive						inactive		inactive		inactive	inactive	inactive
C=CCOC(C)=O	inactive	inactive	inactive	inactive	inactive	inactive	inactive	inactive	inactive	inactive	inactive	inactive	inactive			inactive		inactive		inactive
